We go through twelve compounds from paper PMC5540273 (PLoS ONE, 2017).

Test systems include EPHA3; EPHA4; EPHA5; EPHA6; EPHA7; EPHA8; EPHB1; EPHB2; EPHB3; EPHB4; EPHB6; ERBB2; ERBB3; ERBB4.
What all share (conditions): concentration: 1 μM, replicates: in singlicate; n = 1
In a further assay the test system is T1, ERK1.
T1 construct: gene MAPK3

In the next assay the test system is T2, ERK2.
T2 construct: gene MAPK1

A further assay relates to T3, ERK3.
T3 construct: gene MAPK6

The next assay relates to T4, ERK4.
T4 construct: gene MAPK4

For another assay, the system named is T5, ERK5.
T5 construct: gene MAPK7

Another assay concerns T6, ERK8.
T6 construct: gene MAPK15

The structures appear in SMILES notation.
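Also: KINOMEscan kinase panel screen.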

In the case of `CN(C(=O)c1ccc(-c2cc(-c3c[nH]nc3-c3ccccn3)ccn2)cc1)C1CCOCC1` [GW810083], the “%Inh” value came to 27% in the assay with EPHA3; 0% with EPHA4; 4% in the assay with EPHA5; 0% with EPHA6; 0% in the assay with EPHA7; 0% with EPHA8. The “%Inh” value with EPHB1 amounted to 0%; in the assay on EPHB2 it was 0%; in the assay on EPHB3, 0%; with EPHB4, 0%; in the assay with EPHB6, 0%; in the assay with ERBB2 it was 38%. In addition, the “%Inh” value in the assay with ERBB3 amounted to 16%; with ERBB4 it was 0%; with ERK1, 0%; in the assay with ERK2 it was 4%; in the assay on ERK3, 11%; with ERK4, 7%. The entries for the “%Inh” value in the assay with ERK5 and in the assay on ERK8 were 0% and 1%, respectively.
Regarding `CCn1cnc2c(N)ncnc21` [GW345098], the “%Inh” value in the assay with EPHA3 is recorded as 0%; with EPHA4 it was 7%; in the assay with EPHA5 it was 16%; with EPHA6, 17%; in the assay with EPHA7 it was 3%; in the assay with EPHA8, 1%. The “%Inh” value in the assay with EPHB1 is recorded as 7%; in the assay with EPHB2, 0%; in the assay on EPHB3 it was 17%; with EPHB4 it was 14%; in the assay with EPHB6 it was 25%; in the assay on ERBB2, 0%. In addition, the “%Inh” value with ERBB3 worked out at 10%; in the assay on ERBB4, 0%; with ERK1, 2%; in the assay with ERK2 it was 19%; with ERK3, 0%; in the assay with ERK4, 0%. The “%Inh” value came out at 2% in the assay on ERK5 and 5% with ERK8.
`Cc1nnc(-c2ccc3ncc(-c4ccc(S(C)=O)cc4)n3c2)o1` (stereo not drawn): the “%Inh” value is 2% in the assay on EPHA3; 8% with EPHA4; 11% with EPHA5; 22% in the assay with EPHA6; 1% with EPHA7; 1% in the assay on EPHA8. The “%Inh” value is given as 0% with EPHB1; 18% with EPHB2; 12% with EPHB3; 0% with EPHB4; 13% in the assay with EPHB6; 65% in the assay with ERBB2. Besides, the “%Inh” value is 3% with ERBB3; 0% in the assay on ERBB4; 0% in the assay on ERK1; 0% in the assay with ERK2; 0% in the assay on ERK3; 0% in the assay with ERK4. Moreover, the “%Inh” value with ERK5 and in the assay on ERK8 was 0% in each case.
As to `CN(C1=C(c2ccccc2)C(=O)NC1=O)c1ccccc1` [SB-334860], the “%Inh” value in the assay with EPHA3 was 24%; with EPHA4, 6%; in the assay with EPHA5, 6%; in the assay on EPHA6, 10%; in the assay with EPHA7, 2%; in the assay with EPHA8, 6%. Besides, the “%Inh” value stood at 8% with EPHB1; 20% with EPHB2; 11% in the assay with EPHB3; 9% with EPHB4; 20% in the assay on EPHB6; 29% in the assay on ERBB2. Further, the “%Inh” value was determined as 0% in the assay on ERBB3; 33% with ERBB4; 1% in the assay with ERK1; 13% in the assay with ERK2; 1% in the assay with ERK3; 44% in the assay on ERK4. For the same compound, the “%Inh” value with ERK5 and in the assay on ERK8 was 0% throughout.
On to `Fc1ccc(-c2ncn(CCCN3CCOCC3)c2-c2ccccn2)cc1` [SB-211742], for which the “%Inh” value stood at 0% in the assay on EPHA3; 8% in the assay on EPHA4; 0% in the assay with EPHA5; 0% with EPHA6; 0% in the assay on EPHA7; 9% in the assay with EPHA8. Also, the “%Inh” value with EPHB1 was 20%; with EPHB2, 0%; with EPHB3, 20%; in the assay with EPHB4, 28%; with EPHB6, 0%; in the assay with ERBB2, 10%. In addition, the “%Inh” value in the assay on ERBB3 is recorded as 52%; in the assay on ERBB4 it was 6%; with ERK1, 0%; in the assay with ERK2, 5%; with ERK3 it was 0%; with ERK4, 0%. Besides, the results for the “%Inh” value in the assay with ERK5 and in the assay on ERK8 were 19% and 0%, respectively.
As to `COC(=O)Nc1nc2cc(Oc3ccc(NC(=O)Nc4cc(F)ccc4F)cc3)ccc2[nH]1.Cl` [GW701424], the “%Inh” value in the assay with EPHA3 is listed as 8%; in the assay on EPHA4, 37%; in the assay on EPHA5, 1%; with EPHA6 it was 75%; in the assay with EPHA7, 16%; in the assay on EPHA8, 75%. Besides, the “%Inh” value in the assay on EPHB1 is recorded as 37%; in the assay with EPHB2, 68%; in the assay with EPHB3, 1%; with EPHB4, 53%; with EPHB6, 5%; with ERBB2, 43%. In addition, the “%Inh” value was 26% in the assay on ERBB3; 27% in the assay with ERBB4; 0% in the assay with ERK1; 3% in the assay on ERK2; 8% in the assay with ERK3; 0% with ERK4. In addition, the “%Inh” value with ERK5 and in the assay on ERK8 was 0% throughout.
Regarding `NS(=O)(=O)c1cccc(-c2ccc3nccc(-c4cccc(S(N)(=O)=O)c4)c3c2)c1` [GW867253], the “%Inh” value worked out at 11% with EPHA3; 0% in the assay with EPHA4; 2% in the assay with EPHA5; 0% in the assay with EPHA6; 0% with EPHA7; 4% in the assay with EPHA8. Besides, the “%Inh” value with EPHB1 is listed as 0%; in the assay on EPHB2, 0%; with EPHB3, 0%; in the assay on EPHB4, 0%; in the assay on EPHB6, 0%; with ERBB2, 11%. Further, the “%Inh” value in the assay with ERBB3 is 0%; with ERBB4, 7%; in the assay with ERK1, 0%; with ERK2, 0%; in the assay with ERK3, 0%; in the assay on ERK4 it was 0%. The “%Inh” value with ERK5 came to 0%; in the assay with ERK8, 1%.
In the case of `CNc1ncnc2[nH]ncc12` [SKF-18355], the “%Inh” value came out at 11% in the assay with EPHA3; 0% with EPHA4; 0% with EPHA5; 0% with EPHA6; 0% in the assay on EPHA7; 29% in the assay with EPHA8. The “%Inh” value came to 0% in the assay with EPHB1; 0% with EPHB2; 0% with EPHB3; 0% with EPHB4; 0% in the assay on EPHB6; 17% with ERBB2. Besides, the “%Inh” value was determined as 22% with ERBB3; 4% in the assay on ERBB4; 0% in the assay on ERK1; 0% with ERK2; 0% in the assay on ERK3; 0% in the assay on ERK4. In addition, the “%Inh” value is 0% in the assay on ERK5 and 14% in the assay on ERK8.
As to `Nc1nccc(-c2c(-c3ccc(F)cc3)ncn2C2CCN(CC(F)(F)F)CC2)n1` [SB-236560], the “%Inh” value in the assay with EPHA3, in the assay on EPHA4, in the assay with EPHA5, in the assay on EPHA6, in the assay with EPHA7 and in the assay with EPHA8 was 0% throughout. Also, the “%Inh” value in the assay on EPHB1 was found to be 0%; with EPHB2, 14%; in the assay on EPHB3 it was 0%; in the assay on EPHB4, 0%; in the assay with EPHB6, 44%; with ERBB2, 59%. Also, the “%Inh” value with ERBB3 worked out at 4%; in the assay on ERBB4, 34%; in the assay on ERK1, 0%; in the assay with ERK2, 0%; with ERK3, 0%; in the assay with ERK4, 0%. For the same compound, the “%Inh” value in the assay with ERK5 was 0%; with ERK8, 16%.
In the case of `Cl.Nc1ncnc2occ(-c3ccc(NC(=O)Nc4cc(C(F)(F)F)ccc4F)cc3)c12` [SB-707548], the “%Inh” value is listed as 76% in the assay on EPHA3; 93.9% in the assay on EPHA4; 91.5% with EPHA5; 99.3% in the assay with EPHA6; 98.9% in the assay on EPHA7; 99.7% in the assay with EPHA8. Besides, the “%Inh” value with EPHB1 is listed as 96%; with EPHB2, 94.4%; in the assay with EPHB3, 94.7%; in the assay with EPHB4 it was 96%; with EPHB6, 98.6%; in the assay with ERBB2 it was 44%. Moreover, the “%Inh” value in the assay on ERBB3 is given as 24%; with ERBB4 it was 23%; with ERK1, 0%; in the assay on ERK2, 0%; in the assay on ERK3, 0%; in the assay on ERK4, 8%. Further, the “%Inh” value in the assay with ERK5 is on record as 12%; in the assay on ERK8, 99.2%.
On to `O=C(Nc1n[nH]c2cc(-c3cccc(F)c3)ccc12)C1CC1` [SB-735464], for which the “%Inh” value amounted to 17% in the assay with EPHA3; 24% in the assay on EPHA4; 0% in the assay on EPHA5; 14% in the assay with EPHA6; 14% with EPHA7; 13% in the assay on EPHA8. The “%Inh” value with EPHB1 came to 0%; in the assay on EPHB2 it was 0%; with EPHB3, 20%; in the assay on EPHB4, 21%; in the assay with EPHB6 it was 14%; in the assay with ERBB2 it was 21%. Also, the “%Inh” value with ERBB3 is 0%; with ERBB4, 7%; with ERK1, 0%; in the assay on ERK2, 0%; with ERK3, 0%; with ERK4, 0%. Besides, the “%Inh” value with ERK5 is 8%; with ERK8 it was 32%.
Regarding `CSc1ccc(-c2cc3ncnc(SCC(=O)O)c3s2)cc1`, the “%Inh” value in the assay with EPHA3 worked out at 0%; in the assay with EPHA4, 5%; in the assay on EPHA5 it was 13%; in the assay on EPHA6, 6%; in the assay on EPHA7 it was 0%; in the assay on EPHA8 it was 0%. Moreover, the “%Inh” value in the assay with EPHB1 came to 4%; in the assay with EPHB2, 0%; with EPHB3, 15%; with EPHB4, 18%; in the assay on EPHB6 it was 33%; in the assay on ERBB2, 22%. For the same compound, the “%Inh” value with ERBB3 is recorded as 7%; with ERBB4, 0%; in the assay on ERK1 it was 0%; in the assay with ERK2, 19%; in the assay on ERK3, 0%; in the assay with ERK4, 14%. Besides, the “%Inh” value in the assay on ERK5 is 2%; in the assay with ERK8 it was 18%.
